# Data taken from ChEMBL document CHEMBL1961873, “Compounds: GSK PKIS; Assays: Nanosyn kinase panel” (2012).
# Experiments:
# [1] = target: 5'-AMP-activated protein kinase catalytic subunit alpha-2 (Homo sapiens) (UniProt P54646); conditions: at 1 µM
# [2] = target: T1, NUAK family SNF1-like kinase 1 (Homo sapiens) (UniProt O60285); conditions: at 0.1 µM
# T1 sequence (whole entry): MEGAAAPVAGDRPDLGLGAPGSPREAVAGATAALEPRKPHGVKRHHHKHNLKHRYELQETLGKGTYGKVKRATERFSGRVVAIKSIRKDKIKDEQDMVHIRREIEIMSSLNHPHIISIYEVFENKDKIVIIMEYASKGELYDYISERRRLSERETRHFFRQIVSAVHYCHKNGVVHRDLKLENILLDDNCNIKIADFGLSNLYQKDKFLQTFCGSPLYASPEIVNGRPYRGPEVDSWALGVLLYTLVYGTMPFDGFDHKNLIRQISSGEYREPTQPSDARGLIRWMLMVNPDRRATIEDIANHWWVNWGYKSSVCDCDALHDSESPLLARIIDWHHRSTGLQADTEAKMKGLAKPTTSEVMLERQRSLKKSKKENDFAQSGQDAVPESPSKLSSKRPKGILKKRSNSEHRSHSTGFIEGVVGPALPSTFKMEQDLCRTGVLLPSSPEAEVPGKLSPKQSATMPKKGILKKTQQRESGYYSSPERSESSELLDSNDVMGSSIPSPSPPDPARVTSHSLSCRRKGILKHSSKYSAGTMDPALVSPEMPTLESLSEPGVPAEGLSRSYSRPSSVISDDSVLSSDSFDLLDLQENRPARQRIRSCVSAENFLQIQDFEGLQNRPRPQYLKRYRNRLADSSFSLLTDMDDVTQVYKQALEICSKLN
# [3] = target: T1, NUAK family SNF1-like kinase 1 (Homo sapiens); conditions: at 1 µM
# [4] = target: T2, Serine/threonine-protein kinase BRSK1 (Homo sapiens) (UniProt Q8TDC3); conditions: at 0.1 µM
# T2 sequence (whole entry): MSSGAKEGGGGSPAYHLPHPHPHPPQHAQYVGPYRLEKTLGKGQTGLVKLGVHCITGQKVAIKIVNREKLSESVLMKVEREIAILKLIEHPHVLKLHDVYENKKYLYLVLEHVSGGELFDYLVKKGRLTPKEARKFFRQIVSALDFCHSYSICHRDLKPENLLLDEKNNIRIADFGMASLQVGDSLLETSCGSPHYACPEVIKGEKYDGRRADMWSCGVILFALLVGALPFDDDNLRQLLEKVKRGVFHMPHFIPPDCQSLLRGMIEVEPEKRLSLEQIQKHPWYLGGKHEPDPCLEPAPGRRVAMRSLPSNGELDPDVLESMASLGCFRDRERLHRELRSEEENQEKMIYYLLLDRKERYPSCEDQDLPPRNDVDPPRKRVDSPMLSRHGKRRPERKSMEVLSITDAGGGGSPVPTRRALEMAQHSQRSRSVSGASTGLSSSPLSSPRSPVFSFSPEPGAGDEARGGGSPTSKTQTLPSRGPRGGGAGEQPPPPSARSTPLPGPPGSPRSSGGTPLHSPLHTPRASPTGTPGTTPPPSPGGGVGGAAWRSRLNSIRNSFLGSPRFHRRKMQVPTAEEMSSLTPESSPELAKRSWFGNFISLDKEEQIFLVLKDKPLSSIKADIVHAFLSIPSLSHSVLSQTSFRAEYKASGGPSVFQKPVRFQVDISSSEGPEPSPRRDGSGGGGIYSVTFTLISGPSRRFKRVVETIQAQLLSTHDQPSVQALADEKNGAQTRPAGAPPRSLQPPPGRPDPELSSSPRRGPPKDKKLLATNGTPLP
# [5] = target: T2, Serine/threonine-protein kinase BRSK1 (Homo sapiens); conditions: at 1 µM
# [6] = target: T3, Serine/threonine-protein kinase BRSK2 (Homo sapiens) (UniProt Q8IWQ3); conditions: at 0.1 µM
# T3 sequence (whole entry): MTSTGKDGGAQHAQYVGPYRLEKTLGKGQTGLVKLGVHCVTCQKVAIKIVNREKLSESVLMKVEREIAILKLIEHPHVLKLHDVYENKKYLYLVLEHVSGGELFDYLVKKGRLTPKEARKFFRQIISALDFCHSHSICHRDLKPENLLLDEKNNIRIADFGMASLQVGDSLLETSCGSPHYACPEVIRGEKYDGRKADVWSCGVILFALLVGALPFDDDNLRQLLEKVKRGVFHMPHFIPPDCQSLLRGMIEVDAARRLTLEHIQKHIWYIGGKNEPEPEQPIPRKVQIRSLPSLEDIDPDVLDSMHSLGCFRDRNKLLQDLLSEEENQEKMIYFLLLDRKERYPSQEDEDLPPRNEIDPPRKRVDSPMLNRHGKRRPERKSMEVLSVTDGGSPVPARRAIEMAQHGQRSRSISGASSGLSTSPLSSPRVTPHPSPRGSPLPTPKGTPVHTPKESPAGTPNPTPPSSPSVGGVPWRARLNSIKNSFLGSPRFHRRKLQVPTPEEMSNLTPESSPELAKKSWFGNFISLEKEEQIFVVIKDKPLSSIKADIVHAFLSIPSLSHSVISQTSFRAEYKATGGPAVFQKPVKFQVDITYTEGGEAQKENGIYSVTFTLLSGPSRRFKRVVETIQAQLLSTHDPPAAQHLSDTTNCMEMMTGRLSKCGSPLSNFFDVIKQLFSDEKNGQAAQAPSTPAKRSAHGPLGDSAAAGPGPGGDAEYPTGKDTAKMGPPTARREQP
# [7] = target: T3, Serine/threonine-protein kinase BRSK2 (Homo sapiens); conditions: at 1 µM
# [8] = target: Calcium/calmodulin-dependent protein kinase type 1D (Homo sapiens) (UniProt Q8IU85); conditions: at 0.1 µM
# [9] = target: Calcium/calmodulin-dependent protein kinase type 1D (Homo sapiens) (UniProt Q8IU85); conditions: at 1 µM
# [10] = target: Calcium/calmodulin-dependent protein kinase type II subunit alpha (Homo sapiens) (UniProt Q9UQM7); conditions: at 0.1 µM
# [11] = target: Calcium/calmodulin-dependent protein kinase type II subunit alpha (Homo sapiens) (UniProt Q9UQM7); conditions: at 1 µM
# [12] = target: Calcium/calmodulin-dependent protein kinase type II subunit delta (Homo sapiens) (UniProt Q13557); conditions: at 0.1 µM
# [13] = target: Calcium/calmodulin-dependent protein kinase type II subunit delta (Homo sapiens) (UniProt Q13557); conditions: at 1 µM
# [14] = target: T4, Calcium/calmodulin-dependent protein kinase type IV (Homo sapiens) (UniProt Q16566); conditions: at 0.1 µM
# T4 sequence (whole entry): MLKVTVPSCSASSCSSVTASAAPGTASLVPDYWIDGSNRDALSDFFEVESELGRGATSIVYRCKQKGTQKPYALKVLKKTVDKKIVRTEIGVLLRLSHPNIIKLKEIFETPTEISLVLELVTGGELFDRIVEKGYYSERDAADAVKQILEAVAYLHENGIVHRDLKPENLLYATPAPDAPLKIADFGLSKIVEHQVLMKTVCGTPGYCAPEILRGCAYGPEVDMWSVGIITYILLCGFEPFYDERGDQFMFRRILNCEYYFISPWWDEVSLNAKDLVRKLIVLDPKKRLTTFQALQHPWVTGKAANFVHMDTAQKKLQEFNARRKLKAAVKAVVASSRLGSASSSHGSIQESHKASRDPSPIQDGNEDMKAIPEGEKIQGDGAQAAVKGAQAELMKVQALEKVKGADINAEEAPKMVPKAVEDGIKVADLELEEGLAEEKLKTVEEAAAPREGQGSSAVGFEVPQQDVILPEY
# [15] = target: T4, Calcium/calmodulin-dependent protein kinase type IV (Homo sapiens); conditions: at 1 µM
# [16] = target: T5, Serine/threonine-protein kinase Chk1 (Homo sapiens) (UniProt O14757); conditions: at 0.1 µM
# T5 sequence (whole entry): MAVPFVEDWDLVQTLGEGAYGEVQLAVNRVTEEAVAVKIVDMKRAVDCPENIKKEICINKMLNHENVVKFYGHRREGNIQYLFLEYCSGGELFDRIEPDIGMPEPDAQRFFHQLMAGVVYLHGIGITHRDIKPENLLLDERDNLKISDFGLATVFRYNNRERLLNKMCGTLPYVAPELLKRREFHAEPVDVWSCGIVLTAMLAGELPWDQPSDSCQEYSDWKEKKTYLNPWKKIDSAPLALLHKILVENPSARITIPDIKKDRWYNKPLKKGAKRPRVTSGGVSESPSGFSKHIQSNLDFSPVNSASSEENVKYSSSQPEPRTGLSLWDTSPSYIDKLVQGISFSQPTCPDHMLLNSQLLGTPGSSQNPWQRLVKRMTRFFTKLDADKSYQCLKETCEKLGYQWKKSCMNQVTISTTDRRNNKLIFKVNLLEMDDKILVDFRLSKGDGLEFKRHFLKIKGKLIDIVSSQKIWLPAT
# [17] = target: T5, Serine/threonine-protein kinase Chk1 (Homo sapiens); conditions: at 1 µM
# [18] = target: Serine/threonine-protein kinase Chk2 (Homo sapiens) (UniProt O96017); conditions: at 0.1 µM
# [19] = target: Serine/threonine-protein kinase Chk2 (Homo sapiens) (UniProt O96017); conditions: at 1 µM
# [20] = target: Death-associated protein kinase 1 (Homo sapiens) (UniProt P53355); conditions: at 0.1 µM;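 also: reported figure is the mean inhibition of DAPK1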
# Death-associated protein kinase 1 (Homo sapiens), sequence (P53355 whole entry, looked up): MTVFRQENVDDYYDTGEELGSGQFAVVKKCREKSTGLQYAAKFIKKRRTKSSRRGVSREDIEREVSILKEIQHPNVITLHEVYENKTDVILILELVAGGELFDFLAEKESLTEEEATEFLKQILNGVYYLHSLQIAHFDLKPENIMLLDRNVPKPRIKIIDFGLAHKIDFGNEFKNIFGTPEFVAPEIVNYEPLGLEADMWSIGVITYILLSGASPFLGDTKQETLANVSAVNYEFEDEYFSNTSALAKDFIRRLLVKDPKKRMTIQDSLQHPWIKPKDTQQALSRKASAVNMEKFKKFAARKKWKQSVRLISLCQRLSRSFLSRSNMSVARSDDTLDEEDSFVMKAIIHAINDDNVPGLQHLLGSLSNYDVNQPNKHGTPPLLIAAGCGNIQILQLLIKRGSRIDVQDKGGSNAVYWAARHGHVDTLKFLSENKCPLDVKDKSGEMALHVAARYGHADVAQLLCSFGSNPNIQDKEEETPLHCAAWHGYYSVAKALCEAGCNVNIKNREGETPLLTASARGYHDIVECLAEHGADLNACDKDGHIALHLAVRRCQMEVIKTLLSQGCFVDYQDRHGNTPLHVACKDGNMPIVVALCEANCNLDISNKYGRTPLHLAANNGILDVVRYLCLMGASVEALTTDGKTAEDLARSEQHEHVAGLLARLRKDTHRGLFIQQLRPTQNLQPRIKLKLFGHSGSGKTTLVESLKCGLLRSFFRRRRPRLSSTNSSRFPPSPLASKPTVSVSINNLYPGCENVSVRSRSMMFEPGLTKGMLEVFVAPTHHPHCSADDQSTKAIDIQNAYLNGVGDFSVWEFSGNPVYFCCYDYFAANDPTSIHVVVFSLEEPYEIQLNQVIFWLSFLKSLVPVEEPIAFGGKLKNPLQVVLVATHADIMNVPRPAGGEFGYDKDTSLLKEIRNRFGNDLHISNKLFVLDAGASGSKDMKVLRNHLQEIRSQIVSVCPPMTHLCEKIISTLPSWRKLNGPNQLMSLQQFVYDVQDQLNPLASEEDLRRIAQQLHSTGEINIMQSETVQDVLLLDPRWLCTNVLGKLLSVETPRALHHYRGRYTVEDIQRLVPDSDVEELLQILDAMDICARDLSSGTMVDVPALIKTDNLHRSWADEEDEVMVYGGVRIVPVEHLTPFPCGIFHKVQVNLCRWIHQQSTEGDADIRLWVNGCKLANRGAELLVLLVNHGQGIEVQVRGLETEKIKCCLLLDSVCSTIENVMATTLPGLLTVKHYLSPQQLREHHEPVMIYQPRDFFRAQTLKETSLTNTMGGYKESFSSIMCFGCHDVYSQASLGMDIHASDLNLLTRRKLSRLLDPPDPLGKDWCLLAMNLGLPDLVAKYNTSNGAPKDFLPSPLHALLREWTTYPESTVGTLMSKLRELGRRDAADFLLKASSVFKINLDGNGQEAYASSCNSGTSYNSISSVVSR
# Calcium/calmodulin-dependent protein kinase type 1D (Homo sapiens), sequence (Q8IU85 whole entry, looked up): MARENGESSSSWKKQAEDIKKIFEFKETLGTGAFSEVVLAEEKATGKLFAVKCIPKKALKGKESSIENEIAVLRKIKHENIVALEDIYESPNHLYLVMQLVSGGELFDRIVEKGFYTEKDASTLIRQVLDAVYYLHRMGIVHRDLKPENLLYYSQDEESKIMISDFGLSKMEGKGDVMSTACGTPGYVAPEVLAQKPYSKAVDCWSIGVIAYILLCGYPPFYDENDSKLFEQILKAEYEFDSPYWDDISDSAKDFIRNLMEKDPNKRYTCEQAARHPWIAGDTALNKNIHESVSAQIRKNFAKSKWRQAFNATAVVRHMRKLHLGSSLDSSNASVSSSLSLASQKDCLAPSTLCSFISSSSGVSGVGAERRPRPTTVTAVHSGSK
# Calcium/calmodulin-dependent protein kinase type II subunit delta (Homo sapiens), sequence (Q13557 whole entry): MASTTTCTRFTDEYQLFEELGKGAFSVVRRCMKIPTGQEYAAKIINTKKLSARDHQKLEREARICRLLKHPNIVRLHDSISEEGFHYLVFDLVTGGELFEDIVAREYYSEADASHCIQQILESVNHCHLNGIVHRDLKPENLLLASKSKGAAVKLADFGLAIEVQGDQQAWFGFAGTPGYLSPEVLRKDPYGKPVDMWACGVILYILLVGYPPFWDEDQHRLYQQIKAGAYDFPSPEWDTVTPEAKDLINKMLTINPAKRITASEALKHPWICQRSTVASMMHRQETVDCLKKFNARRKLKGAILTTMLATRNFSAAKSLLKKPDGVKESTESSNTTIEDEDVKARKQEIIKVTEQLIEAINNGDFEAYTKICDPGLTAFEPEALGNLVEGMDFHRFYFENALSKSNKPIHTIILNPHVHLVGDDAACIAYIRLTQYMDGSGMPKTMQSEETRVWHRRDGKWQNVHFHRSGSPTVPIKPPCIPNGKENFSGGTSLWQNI
# Serine/threonine-protein kinase Chk2 (Homo sapiens), sequence (O96017 whole entry): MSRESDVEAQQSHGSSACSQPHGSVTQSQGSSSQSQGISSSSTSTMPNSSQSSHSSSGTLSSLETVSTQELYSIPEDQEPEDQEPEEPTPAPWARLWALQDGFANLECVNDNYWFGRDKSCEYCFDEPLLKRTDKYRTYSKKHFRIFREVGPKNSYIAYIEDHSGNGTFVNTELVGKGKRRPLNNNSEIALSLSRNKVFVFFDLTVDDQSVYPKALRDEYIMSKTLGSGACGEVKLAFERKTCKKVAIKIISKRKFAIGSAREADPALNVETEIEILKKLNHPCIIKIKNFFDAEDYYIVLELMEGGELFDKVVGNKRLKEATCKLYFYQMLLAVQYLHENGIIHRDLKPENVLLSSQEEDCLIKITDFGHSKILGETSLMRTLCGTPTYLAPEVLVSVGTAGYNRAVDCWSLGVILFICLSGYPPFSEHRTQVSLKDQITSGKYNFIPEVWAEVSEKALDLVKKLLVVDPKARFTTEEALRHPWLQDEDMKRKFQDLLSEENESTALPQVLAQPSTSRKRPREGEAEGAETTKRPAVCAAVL
# 5'-AMP-activated protein kinase catalytic subunit alpha-2 (Homo sapiens), sequence (P54646 whole entry, looked up): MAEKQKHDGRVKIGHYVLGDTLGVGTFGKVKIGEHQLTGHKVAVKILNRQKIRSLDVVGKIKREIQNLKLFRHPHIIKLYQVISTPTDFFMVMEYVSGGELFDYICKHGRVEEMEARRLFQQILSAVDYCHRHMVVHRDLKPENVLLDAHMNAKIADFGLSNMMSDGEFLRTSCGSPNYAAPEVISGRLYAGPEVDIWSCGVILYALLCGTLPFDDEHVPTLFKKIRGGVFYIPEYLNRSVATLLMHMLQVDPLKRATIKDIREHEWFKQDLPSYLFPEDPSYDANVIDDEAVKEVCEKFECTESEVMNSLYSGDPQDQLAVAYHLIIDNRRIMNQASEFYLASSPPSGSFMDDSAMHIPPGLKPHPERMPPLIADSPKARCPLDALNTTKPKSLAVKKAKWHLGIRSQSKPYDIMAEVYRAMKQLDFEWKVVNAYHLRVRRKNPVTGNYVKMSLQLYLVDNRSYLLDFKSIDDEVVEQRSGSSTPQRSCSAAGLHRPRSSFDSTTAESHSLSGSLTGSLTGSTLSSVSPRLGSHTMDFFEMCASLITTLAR
# Calcium/calmodulin-dependent protein kinase type II subunit alpha (Homo sapiens), sequence (Q9UQM7 whole entry): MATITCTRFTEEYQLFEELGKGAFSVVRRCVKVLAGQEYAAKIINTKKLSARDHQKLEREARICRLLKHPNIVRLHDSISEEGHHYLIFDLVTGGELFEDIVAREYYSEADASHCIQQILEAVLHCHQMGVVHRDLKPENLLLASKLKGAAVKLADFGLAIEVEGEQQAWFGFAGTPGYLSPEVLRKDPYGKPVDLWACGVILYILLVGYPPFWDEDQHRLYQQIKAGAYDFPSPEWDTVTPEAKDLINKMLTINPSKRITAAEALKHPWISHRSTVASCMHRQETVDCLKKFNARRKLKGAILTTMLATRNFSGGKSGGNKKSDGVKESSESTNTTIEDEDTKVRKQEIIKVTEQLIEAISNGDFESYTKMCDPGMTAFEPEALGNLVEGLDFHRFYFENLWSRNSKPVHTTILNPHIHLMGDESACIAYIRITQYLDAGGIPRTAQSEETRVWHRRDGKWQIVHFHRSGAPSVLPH
Compound,inhibition [1] [%],inhibition [2] [%],inhibition [3] [%],inhibition [4] [%],inhibition [5] [%],inhibition [6] [%],inhibition [7] [%],inhibition [8] [%],inhibition [9] [%],inhibition [10] [%],inhibition [11] [%],inhibition [12] [%],inhibition [13] [%],inhibition [14] [%],inhibition [15] [%],inhibition [16] [%],inhibition [17] [%],inhibition [18] [%],inhibition [19] [%],inhibition [20] [%]
COc1cc2ncn(-c3cc(O[C@@H](C)c4ccccc4Cl)c(C(N)=O)s3)c2cc1OC,5.06,3.52,22.4,8.66,44,19.4,58.9,1.43,1.53,1.15,-1,2.63,5.01,-1.47,-3.56,9.31,11.3,8.19,11.6,13.5
COc1ccc(-c2coc3ncnc(N)c23)cc1,5.94,3.47,1.24,3.33,4.41,2.46,4.44,1.1,2.41,3.92,3.94,3.92,5.31,1.63,1.94,9.42,12.4,7.79,8.17,10.8
CS(=O)(=O)CCNCc1nc(-c2ccc3ncnc(Nc4ccc(F)c(Cl)c4)c3c2)cs1,1.32,2.92,2,0.92,1.59,2.32,6.52,1.26,1.23,5.16,3.45,1.76,3.83,-0.31,0.31,2.71,3.9,-0.4,1.15,4.88
Nc1ncnc2occ(-c3ccc(NC(=O)Nc4cc(C(F)(F)F)cc(C(F)(F)F)c4)cc3)c12,4.79,1.19,2.22,1.78,3.44,1.11,0.11,1.67,4.38,3.17,2.09,2.95,1.63,0.17,3.99,1.83,5.4,1.45,2.14,1.57
CCn1c(-c2nonc2N)nc2c(C#CC(C)(C)O)nc(OC[C@@H](N)c3ccccc3)cc21,21.1,28,94.5,0.41,4.9,0.42,5,0.26,2.9,-2.45,0.34,-0.01,1.5,2.61,3.39,-5.33,7.52,-5.8,1.05,-8.66
CS(=O)(=O)Nc1ccc(N/C=C2\C(=O)Nc3ccccc32)cc1,4.21,12.6,43.9,2.83,16.5,4.09,30.6,-1.16,0.24,-3.83,-2.22,-2.44,4.73,-0.09,-1.35,-0.22,5.75,-1.67,10.4,-1.81
O=C1NC(=O)C(c2ccc(Cl)cc2)=C1Nc1ccc(Cl)c(C(=O)O)c1,-0.57,1.82,3.54,-0.49,0.55,0.35,-1.78,-0.66,4.19,-2.83,-3.46,-2.31,1.44,0.68,0.51,-0.04,-1.22,-2,-1.93,-1.53
CC1=C(C(=O)Nc2ccc3[nH]ncc3c2)C(c2ccc3ccccc3c2)CC(=O)N1 (stereo not given),11.5,7.78,43.5,1.91,20.8,3.96,31.3,-0.51,0.49,-0.08,0.99,0.33,3.19,1.12,0.1,0.95,3.91,1.29,4.21,0.55
COc1cc2ncn(-c3cc(O[C@H](C)c4ccccc4Cl)c(C(N)=O)s3)c2cc1OC,8.68,24,71.8,30.1,64.9,42,69.2,1.01,2.31,3.24,7.42,5.14,19.1,-2.07,-0.73,3.51,-0.5,-2.58,-0.51,-5.15
CS(=O)(=O)CCN(CC#N)Cc1ccc(-c2ccc3ncnc(Nc4ccc(OCc5cccc(F)c5)c(Cl)c4)c3c2)o1,-0.61,0.1,1.9,0.56,-2.91,0.28,0.65,-1.29,-1.27,-0.98,-2.02,1.25,2.48,-2.98,-0.45,0.28,2.55,0.67,1.7,-0.47
O=C1NC(=O)C(c2cccc(Cl)c2)=C1Nc1ccc(O)c(Cl)c1,11,8.01,48.3,2.57,12.9,2.05,19,1.1,5.88,3.72,6.43,3.12,12,1.98,4.94,1.7,4.63,0.16,2.07,1.29
COc1cc(C=NNc2ncnc3c2cnn3-c2ccccc2)ccc1O,6.79,16.1,57.3,8.76,40.1,10.3,43.5,0.83,2.96,3.14,5.31,3.65,12.4,-0.28,-1.35,-2.23,-2.87,-3.59,-0.98,-5.64
CCn1c(-c2nonc2N)nc2cncc(C(=O)N3CC[C@H](N)C3)c21,6.01,0.02,0.59,1.37,2.48,0.94,6.07,1.79,0.54,3.71,3.64,4.1,4.33,1.7,-0.55,4.56,6.37,1.1,1.86,5.74
